Compound activity as filed in PubChem BioAssay.
Hits are enriched below; roughly 4.6% of the tested compounds scored in any of these assays.
TRHR ag: qHTS for Small Molecule Agonists and Allosteric Enhancers of Human TRH Receptor: Primary Screen for Agonists | Thyrotropin-releasing hormone receptor (Homo sapiens), P34981 | activation, % at 2 µM | actives 0.18% (n = 360,000) | TRHR cells, calcium flux fluo-8, FDSS agonist mode; also: 0% is about no effect
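Agonist-mode FDSS calcium read (Ex 480/Em 530, 1 s cycles) in 1536-well TRHR cells with fluo-8 dye, after 10-cycle baseline and 23 nL compound addition; TRH at EC20 (10 nM final) added afterwards for the enhancer phase.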
D1 antagonist: Antagonist of Human D 1 Dopamine Receptor: qHTS; activity change, negative = inhibition, % at 10 µM; actives 3.2% (n = 360,000); HEK293 TREx D1 cells, calcium flux, dopamine EC80; active compounds read low; D(1A) dopamine receptor (Homo sapiens), P21728; in the data active = activity change below about -30%; also: % is scaled to controls: 0 for no effect and ±100 for the full control effect
Target sequence (P21728 whole entry, looked up): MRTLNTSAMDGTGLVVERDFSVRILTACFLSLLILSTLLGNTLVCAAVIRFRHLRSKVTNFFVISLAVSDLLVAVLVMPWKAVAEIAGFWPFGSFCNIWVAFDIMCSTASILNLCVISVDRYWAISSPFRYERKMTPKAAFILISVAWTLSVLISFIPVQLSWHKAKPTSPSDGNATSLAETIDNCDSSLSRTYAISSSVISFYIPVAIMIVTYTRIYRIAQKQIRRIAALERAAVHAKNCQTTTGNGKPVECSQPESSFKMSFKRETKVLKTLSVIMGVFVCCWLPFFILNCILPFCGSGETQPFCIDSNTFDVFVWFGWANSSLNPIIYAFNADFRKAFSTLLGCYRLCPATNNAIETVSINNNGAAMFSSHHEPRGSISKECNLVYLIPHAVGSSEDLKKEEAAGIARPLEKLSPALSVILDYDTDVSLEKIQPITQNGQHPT
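Tetracycline-induced HEK293 Trex D1 cells, force-coupled to calcium, dye-loaded; compounds added and read 180 s, then EC80 dopamine added and calcium flux tracked kinetically another 180 s.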
D1 PAM: Potentiators of Human D1 Dopamine Receptor: qHTS; HEK293 TREx D1 cells, calcium flux, dopamine EC20 potentiation; actives 0.036% (n = 360,000); potentiation, % at 10 µM; AID 504651, 2011; D(1A) dopamine receptor (Homo sapiens), P21728; in the data active = potentiation above about 30%; also: 0% is about no effect
TRHR enhancer: qHTS for Small Molecule Agonists and Allosteric Enhancers of Human TRH Receptor: Primary Screen for Enhancers; TRHR cells, fluo-8 calcium fluorescence, EC20 TRH enhancement; Thyrotropin-releasing hormone receptor (Homo sapiens), P34981; enhancement, % at 2 µM; actives 0.66% (n = 360,000); in the data active = enhancement above about 30%; also: 0% is about no effect
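TRHR-expressing cells loaded with fluo-8 calcium dye were read kinetically (ex 480/em 530) during compound addition, then stimulated with an EC20 of TRH (10 nM final). Enhancement of the Gq-mediated intracellular calcium response was scored.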
D1 ag: Allosteric Agonists of the Human D1 Dopamine Receptor: qHTS | HEK293 T-REx D1 cells, calcium flux, agonist mode | AID 504660, 2011 | activation, % at 2 µM | actives 1% (n = 360,000); also: 0% is about no effect
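Tetracycline-induced HEK293 TREx D1 cells, force-coupled to calcium signalling, were dye-loaded with a no-wash calcium kit. Compound was pin-added after a 10 s baseline. Fluorescence was read kinetically at 1 cycle/s for 180 s, with calcium rises flagged as agonism.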
Starred values were filed as active, the others as inactive; ! = not confirmed by another sample. Rule as the data show it, unless noted: active = activation above about 30%; inactive = the rest.

SMILES | TRHR ag | D1 antagonist | D1 PAM | TRHR enhancer | D1 ag
COc1cccc(NC(=O)c2ccccc2-c2nc(-c3ccccc3)no2)c1 | 0 | -16 | -8 | 1 | 3
CC(C)c1ccc(NC(=O)CCS(=O)(=O)c2ccc(Br)s2)cc1 | -2 | -9 | -1 | -10 | 16
O=C(NCc1ccccc1)C1CCN(c2ncnc3c2nc2n3CCCCC2)CC1 | 0 | -33* | -3 | 4 | 0
Cc1cc([N+](=O)[O-])nn1Cc1ccc(C(=O)N/N=C/c2ccc(O)cc2O)cc1 | 0 | -33* | -5 | 3 | 1
Cc1c(CNC2CCCCCC2)c(C(=O)O)c(C)n1Cc1ccc(F)cc1Cl | 0 | -9 | -1 | 4 | 0
O=C(CS(=O)(=O)c1cccc2nsnc12)NCc1ccc(Cl)cc1 | -1 | -16 | -5 | 5 | 0
CC1=CC(C)(C)N(C(=O)c2ccc(F)cc2)c2cc3c(cc21)OCO3 | -1 | 16 | 0 | 5 | 72*
COc1cc(/C=C2\SC(=S)N(NS(=O)(=O)c3ccc(C)cc3)C2=O)cc(OC)c1OC | 0 | 2 | 0 | -2 | -2
Cc1ccc(S(=O)(=O)N2CCC(=O)N(C(CO)Cc3ccccc3)CC2)cc1 (stereo not given) | 0 | -43* | -3 | 3 | -1
COc1ccc(NC(=O)Nc2c(C)n(C)n(-c3ccccc3)c2=O)cc1 | 0 | -7 | -4 | -3 | -2
O=C(O)c1cc(NC(=O)c2ccccc2F)cc(NC(=O)c2ccccc2F)c1 | -3 | 17 | -2 | 4 | 5
CN(C)c1ccc(/C=C(\C#N)C(=O)c2ccccc2)cc1 | 138* | -39* | 22 | 29 | 401*
O=C(COc1cccnc1[N+](=O)[O-])N1CCc2ccccc21 | 0 | 13 | 0 | 31* | -2
Cn1c2ccccc2c(=O)c2c(=O)n(C3CCCCCC3)c(C3CCCCC3)nc21 | 29 | -27 | 5 | -7 | 121*
CCOC(=O)CC(NC(=O)Cn1nnc(-c2ccccc2C)n1)c1ccc(OC)cc1 (stereo not given) | 1 | -19 | -9 | -1 | 31*!
COc1cccc(-n2cc(C(=O)Nc3ccccc3C(N)=O)c3ccccc3c2=O)c1 | 0 | -21 | -3 | 0 | -1
COc1ccc(OCC(O)CNC(=O)Nc2cc(F)ccc2C)cc1 (stereo not given) | 0 | -41* | -7 | 3 | -1
CCCCCSc1nnc2c(n1)[nH]c1c(C)cccc12 | -1 | -30* | 1 | -6 | 5
O=C(CCN1C(=O)C2C3CCC(C3)C2C1=O)OCC(=O)c1ccc(Br)cc1 (stereo not given) | 0 | -31* | -2 | -9 | 11
Cc1ccc(NC(=O)c2c(F)cccc2Cl)cc1NS(C)(=O)=O | 0 | -3 | -1 | 38* | 3
COc1ccc(C(=O)Nc2ccc(-c3nc4ncccc4o3)cc2C)cc1Br | 0 | 7 | 0 | 17 | -1
CN1CCN(C(=O)C2=C[C@@H](c3csc4ccccc34)C[C@@H](OCc3ccc(CO)cc3)O2)CC1 | 2 | -5 | -2 | -6 | 41*
CCCn1nc([N+](=O)[O-])c(C(C#N)c2nc3ccccc3o2)c(Cl)c1=O (stereo not given) | 0 | 4 | -4 | 0 | -1
Cc1ccc(NC(=O)C2CC(=O)N(Cc3ccccc3)C2)nc1 (stereo not given) | 0 | -4 | 2 | 1 | 2
COc1ccc(CNC(=O)C2=C(C)C(=O)OC23CCCCC3)cc1OC | 0 | 2 | -1 | 14 | -1
SMILES | TRHR ag | D1 antagonist | D1 PAM | TRHR enhancer | D1 ag
COc1ccc(-c2cc(C(=O)OCC(=O)c3cccc(OC)c3)c3cccc(Cl)c3n2)cc1 | 0 | -3 | 1 | 4 | 6
Cc1ccc(N/C=C(\[N+](=O)[O-])S(=O)(=O)c2ccccc2)cc1 | 0 | -1 | -2 | 31* | 3
Cc1nc(CC(=O)Nc2ccc(N(C)C)cc2)cs1 | 1 | 3 | 2 | -2 | 0
COc1ccc(C2CC(=O)c3c([nH]c(C(=O)OC4CCCCCC4)c3C)C2)cc1 (stereo not given) | 1 | -2 | 3 | 4 | 1
Cc1ccc(CNC(=O)c2ccc(Cn3c(=O)c4ccccc4n(CC(=O)Nc4ccc(C)cc4C)c3=O)cc2)cc1 | 1 | -7 | -3 | -1 | 3
O=C(CNc1cc(S(=O)(=O)N2CCCC2)ccc1OCC(F)(F)F)Nc1cc(Cl)cc(Cl)c1 | 1 | 3 | -1 | 4 | 4
O=C(CCc1nnc2n(CCc3ccccc3)c(=O)c3ccccc3n12)NCCCN1CCCCC1 | 0 | -56* | -6 | -4 | 0
COC(=O)c1ccc2nc(C)cc(Nc3ccccc3C)c2c1 | -1 | -33* | -2 | -3 | 3
COc1ccc(OC)c(Nc2sc(C(=O)c3ccccc3)c(N)c2S(=O)(=O)c2ccccc2)c1 | 2 | -25 | -1 | -1 | 58*
CCN1CCc2c(sc(NC(=O)Nc3ccc(Cl)c(Cl)c3)c2C(N)=O)C1 | 159* | -8 | -2 | -20 | 418*
CC1CCN(C(=O)c2cc3c(=O)n(C)c4ccccc4c3s2)CC1 | -1 | -31* | -2 | 11 | 2
O=C(CN1C(=O)CC(c2ccccc2)Sc2ccccc21)Nc1cccc(Cl)c1 (stereo not given) | 1 | 27 | -2 | -4 | 2
Cc1ccc(N=C2NC(=O)S/C2=C\c2ccco2)cc1 | -1 | -36* | -8 | 0 | 9
O=C(Cn1c(SCc2ccccc2)nc2ccccc21)N1CCOCC1 | 0 | -18 | 1 | 2 | 6
COc1ccc(CCN(C)C2CCCN(S(=O)(=O)c3ccccc3F)C2)cc1OC (stereo not given) | 0 | -32* | -5 | 0 | 3
CC(=O)Nc1ccc(OCCC[n+]2ccccc2)cc1 | 1 | -2 | -6 | 2 | 1
COc1ccc(-c2cc(C(F)(F)F)n3nc(C(=O)Nc4cccc(Cl)c4C)cc3n2)cc1 | 1 | -8 | -4 | 39* | 0
O=C(COC(=O)C1(c2ccccc2F)CCCC1)Nc1ncc(C(F)(F)F)cc1Cl | 2 | -36* | -5 | 5 | 12
CCN(C(=O)COC(=O)/C=C/c1cccc(Cl)c1)c1c(N)n(Cc2ccccc2)c(=O)[nH]c1=O | -1 | 0 | -3 | -3 | 8
COc1cccc(C(=O)Nc2cccc3ccccc23)c1OC | 0 | -35* | 4 | 6 | 2
COCCCn1c(N)c(-c2nc3ccccc3n2C)c2nc3ccccc3nc21 | 22 | -4 | -2 | 3 | 77*
COc1ccc(N2CCN(S(=O)(=O)c3ccc4c(c3)NC(=O)C(C)S4)CC2)cc1 (stereo not given) | 1 | -38* | 2 | -3 | 14
Cc1nn(C)c(Cl)c1CN1CCCC(CO)(Cc2cccc(Cl)c2)C1 (stereo not given) | -3 | -33* | -4 | 7 | 11
